From PubChem
p53 mut binder: binds human mutant p53 on microarray; small molecule microarray binding, anti-GST fluorescence; calls only; 0.4% of 17,000 active; AID 624136;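 active = compounds whose four printed spots each glow above background more than chance allows, each with a p-value under 7%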
NFkB SMM: binds human NF-kappa-B p105 on microarray; P19838; Small molecule microarray, anti-His fluorescence binding; calls only; 1.3% of 17,000 active;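 active = spot fluorescence over background significantly raised, with a chance value under 7% in all four replicate spots of the compound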;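 also: probe protein is his-tagged human p50 processed subunit at 1 µg/ml; raw spot fluorescence signals with no normalization applied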
c-Myc SMM: binds human c-Myc on microarray | 1.5% of 17,000 active | calls only | small molecule microarray, His-c-Myc binding, anti-His fluorescence;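 active = spot fluorescence over background with P-value below 7% in all four replicate spots, showing protein binding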;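 also: score is binary with 100 for all four spots passing and 0 otherwise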
Target sequence (P01106 whole entry, looked up): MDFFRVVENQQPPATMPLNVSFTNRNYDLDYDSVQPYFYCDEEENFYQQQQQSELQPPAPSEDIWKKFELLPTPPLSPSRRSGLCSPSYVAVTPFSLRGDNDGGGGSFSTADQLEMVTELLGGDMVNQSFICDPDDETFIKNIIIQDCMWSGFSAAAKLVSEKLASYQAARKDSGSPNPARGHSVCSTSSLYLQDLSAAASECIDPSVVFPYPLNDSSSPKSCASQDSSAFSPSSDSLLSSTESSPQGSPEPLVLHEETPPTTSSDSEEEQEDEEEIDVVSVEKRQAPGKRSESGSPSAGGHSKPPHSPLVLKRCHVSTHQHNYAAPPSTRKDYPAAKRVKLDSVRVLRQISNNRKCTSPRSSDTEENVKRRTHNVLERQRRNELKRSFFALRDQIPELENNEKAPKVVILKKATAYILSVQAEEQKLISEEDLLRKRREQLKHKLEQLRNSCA
STAT3 binder: STAT3 (human) binding | P40763 | Small molecule microarray, His-STAT3 binding, anti-His fluorescence | calls only | 0.2% of 17,000 active | AID 624138;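 active = compounds whose four printed spots each show fluorescence over background unusually high for their array block, chance value under 7%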
* marks the source's active call; other numbers are inactive results; i = inactive; / = no result shown; + = active, no number. The list is not random: actives were taken first. Their share in the collection is about 2.5%.

SMILES | p53 mut binder | NFkB SMM | c-Myc SMM | STAT3 binder
COc1ccc(S(=O)(=O)N(C)C[C@@H]2Oc3c(NS(=O)(=O)c4cn(C)cn4)cccc3C(=O)N([C@H](C)CO)C[C@H]2C)cc1 | i | i | i | i
O=C(O)c1cc(O)c2c(c1)C(=O)c1cccc(O)c1C2=O | i | i | i | i
C[C@@H]1CN([C@H](C)CO)C(=O)c2cc(NC(=O)CCC(F)(F)F)ccc2O[C@@H](C)CCCCO[C@H]1CN(C)C(=O)CCC(F)(F)F | i | + | + | i
CCOC(=O)c1c(NC(=S)NC(=O)c2ccc(OC)c([N+](=O)[O-])c2)sc2c1CCC2 | i | i | + | i
C[C@H]1CN([C@@H](C)CO)C(=O)Cc2cc(NC(=O)Cc3ccccc3)ccc2O[C@H]1CN(C)CC1CC1 | i | i | i | i
Cc1ccc(S(=O)(=O)N[C@H](C(=O)NCCn2cc(CN3C(=O)COC[C@H]3c3ccccc3)nn2)C(C)C)cc1 | + | i | i | i
C[C@@H]1CCCCO[C@@H](CN(C)C(=O)Nc2ccc(C(F)(F)F)cc2)[C@H](C)CN([C@H](C)CO)C(=O)c2cc(NS(C)(=O)=O)ccc2O1 | i | i | i | i
C[C@@H]1CCCCO[C@H](CN(C)C(=O)Nc2ccccc2)[C@H](C)CN([C@@H](C)CO)C(=O)c2cc(NC(=O)Nc3ccccc3)ccc2O1 | i | i | i | i
Cc1cc(Oc2ccccc2)nc(SCCOc2ccccc2)n1 | i | i | i | i
Cc1cc(C)n(CC(O)Cn2ccc3ccccc32)n1 (stereo unspecified) | i | + | + | i
C[C@@H]1CN([C@@H](C)CO)C(=O)c2cc(NC(=O)CCC(F)(F)F)ccc2O[C@@H](C)CCCCO[C@@H]1CN(C)C(=O)CCC(F)(F)F | i | + | + | i
C[C@@H]1CCCCO[C@H](CN(C)CC2CCCCC2)[C@H](C)CN([C@@H](C)CO)C(=O)c2cc(NC(=O)NC3CCCCC3)ccc2O1 | i | + | i | i
C[C@@H]1CN([C@H](C)CO)C(=O)Cc2cc(N(C)C)ccc2O[C@H]1CN(C)S(=O)(=O)c1cccs1 | i | i | i | i
Cc1ccc(Cl)cc1N(CC(=O)O)S(C)(=O)=O | i | + | + | i
C[C@H](CO)N1C[C@H](C)[C@@H](CN(C)C(=O)Nc2ccc(F)cc2)Oc2ccc(NC(=O)Nc3ccccc3)cc2CC1=O | i | i | i | i
COc1cc2c(cc1OC)CN(C(=O)[C@H]1[C@@H]3C(=O)O[C@@H](c4ccccc4)[C@@H](c4ccccc4)N3[C@@H](c3ccccc3OCCO)[C@]13C(=O)Nc1ccc(C#CCCO)cc13)CC2 | i | i | i | i
COc1ccccc1NC(=O)c1ccccc1NC(=O)CCc1ccccc1 | i | i | i | i
O=C(CSc1nc(O)cc(=O)n1-c1ccccc1)N1CCc2ccccc21 | + | i | i | i
COC(=O)c1c(NC(=S)NCc2ccco2)sc2c1CCC(C)C2 (stereo unspecified) | i | i | i | i
